Screens from PubChem BioAssay.
SMARCA2 activ: SMARCA2 function activation, primary screen; MG213 cells, MMTV-luciferase reporter, dexamethasone, overnight; activation, % at 9.1 µM; actives 1% (n = 370,000); AID 652017; in the data active = activation above about 7.8%;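 also: 0% = vehicle wells and 100% = reference activator wells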
M18AAP inhibitor: PfM18AAP enzyme inhibition. recombinant PfM18AAP, H-Glu-NHMec fluorogenic cleavage. inhibition, % at 7.35 µM. actives 1.2% (n = 290,000). AID 1822;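 active = inhibition above the campaign mean inhibition over all tested compounds plus 3 SD, cut at about 28% in these data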;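 also: 0% = plate median of test compound wells and 100% = 2 mM ZnCl2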
beta cell repl: MIN6 beta-cell proliferation induction | actives 0.29% (n = 330,000) | MIN6 cells proliferation, ATPlite luminescence, 48 h; cells starved in 0.2% serum; 100% = growth in 10% serum | AID 2380 | proliferation, % at 10 µM;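 active = compounds whose signal lies at least 3.5 SD above the mean of all wells on their plate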;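 also: 0% = DMSO-treated cells in low-serum medium and 100% = 10% serum control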
Granule exo inh: blocks lytic granule exocytosis. inhibition, % at 10 µM. AID 651702. TALL-104 LAMP-1 surface exposure, flow cytometry; cells stimulated with thapsigargin and PMA. actives 0.66% (n = 360,000);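 active = inhibition above about 55%, limit read from the data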
ALR inh: blocks human ALR sulfhydryl oxidase activity; P55789; purified ALR, DTT oxidation, H2O2 HRP-luminol luminescence; inhibition, % (test concentration not listed); actives 3.8% (n = 290,000);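 active = mean replicate inhibition above about 79%, with every replicate also reaching it, limit read from the data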
Target sequence (P55789 whole entry, looked up): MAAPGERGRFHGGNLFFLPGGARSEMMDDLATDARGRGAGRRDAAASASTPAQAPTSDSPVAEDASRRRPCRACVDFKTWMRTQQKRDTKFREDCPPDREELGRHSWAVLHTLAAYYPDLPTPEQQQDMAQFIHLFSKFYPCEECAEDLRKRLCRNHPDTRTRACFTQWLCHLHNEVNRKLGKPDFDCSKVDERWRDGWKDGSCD
GASC-1 inh: inhibitors of human GASC-1 (JMJD2C) demethylase. actives 0.069% (n = 330,000). GST-JMJD2C(1-420) H3K9me3 demethylation, DELFIA europium. Q9H3R0. AID 2099. inhibition, % at 2.35 µM;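 active = more than half of a compound's replicate wells show inhibition beyond 50%, single wells judged on their own value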;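 also: signal counts dimethyl H3K9 product captured on neutravidin plate; 0% = median of DMSO wells and 100% = 0.3 times that DMSO median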
* = called active by the depositor; / = no result shown. This is a sample that favours compounds with a hit; in the whole collection about 5.4% have one here.

SMILES	SMARCA2 activ	M18AAP inhibitor	beta cell repl	Granule exo inh	ALR inh	GASC-1 inh
Cc1cc2ccccn2c1C(=O)c1ccncc1	-1	13	1	8	-3	69*
CC[C@H](CCC(=O)N(c1ccccc1)c1ccccc1)c1ccc(C)cc1	-5	/	/	/	/	/
Nc1cc(C(F)(F)F)ccc1NCCc1ccccn1	-1	18	0	6	98*	-22
COCCSc1nc2c(c(=O)[nH]c(=O)n2C)n1CCCc1ccccc1	0	23	-3	0	-19	0
O=C(Nc1ccc(O)cc1)c1ccc(NC(=O)C2CCCO2)cc1 (configuration not stated)	1	3	-4	-10	99*	6
S=C(c1ccc(-c2ccc(Cl)cc2Cl)o1)N1CCCC1	0	-4	-2	15	96*	16
Nc1cc(=O)[nH]c(SCC(=O)Nc2ccc3c(c2)CCC3)n1	-4	-1	-2	-5	90*	-1
CCCCNC(=O)C[C@@H]1C(=O)N2CCCC3=C2[C@@]1(C(=O)OCC)CCC3	-3	/	/	/	/	/
CC(=O)Nc1ccc(OCc2nnc(-c3ccc(Cl)cc3)o2)cc1	1	-8	-3	0	3	-1
COc1ccc(-c2ncccc2O)cc1	1	-5	5	5	21	-5
O=C(N/N=C/c1c(O)n(-c2ccc(Cl)cn2)c(=O)c2ccccc12)c1ccncc1	-2	10	3	0	80*	10
Cc1cc(N2CCN(S(C)(=O)=O)C[C@H]2C)ccc1N1CCN(Cc2ccccc2)[C@H](C)C1	-1	/	/	/	/	/
CC(C)(/C=N/O)N(O)C=C1C=CC(=O)C=C1	-5	4	-4	-4	99*	-1
CC(=O)Nc1cccc(NC(=O)CSc2nc(=O)n(CCCN3CCOCC3)c3c2CCC3)c1	-1	/	5	0	98*	-3
O=C(Cc1ccccc1)N/N=C/C=C/c1ccccc1[N+](=O)[O-]	-1	7	7	-3	0	-5
O=C(NCC(c1ccco1)N1CCN(c2ccccc2)CC1)C1CCCCC1 (configuration not stated)	4	/	/	-1	/	/
COc1cccc(C(O)c2nc(-c3ccc(OC)nc3)cs2)c1 (configuration not stated)	-1	/	/	-5	/	/
CCCCn1c(=O)[nH]c(=O)c2c1nc(-c1ccc(C)c([N+](=O)[O-])c1)n2CC	1	15	1	-6	96*	1
COc1ccc(Nc2nc(-c3cccc(OC)c3O)nc3ccccc23)cc1	3	-13	-3	27	-8	-2
Cn1cccc1/C=N/n1c(-c2ccc(Cl)cc2Cl)n[nH]c1=S	1	-1	-3	1	97*	-1
CC(C)CNc1nnnc2c1sc1nc(N3CCOCC3)c3c(c12)CC(C)(C)SC3	-2	-2	-3	-1	-4	21
COc1ccc(N2CCN(C(=O)CCNC(=O)c3ccc(C(C)(C)C)cc3)CC2)cc1	-3	-9	0	0	86*	4
Cc1cccc(-n2c(C)c(-c3ccccc3)[nH]c2=S)c1	-1	24	-5	6	82*	15
O=C(CSc1nc2[nH]c(=O)cc(O)c2s1)Nc1cc(Cl)cc(Cl)c1	-3	7	-3	-23	99*	0
CN(C)c1cccc2c(/C=N/O)ccc(N(C)C)c12	-3	10	4	2	89*	24
SMILES	SMARCA2 activ	M18AAP inhibitor	beta cell repl	Granule exo inh	ALR inh	GASC-1 inh
CC1(NC(=S)Nc2ccc(NC(=S)NC3(C)CCS(=O)(=O)C3)cc2)CCS(=O)(=O)C1 (configuration not stated)	-1	10	1	4	55	-2
CCOc1ccc(N/C(SC)=C(/C#N)C(N)=O)cc1	3	-9	-3	-2	1	-29
CN(C(=O)c1cccc(NC(=O)c2ccco2)c1)c1ccccc1	-3	-4	-1	13	/	-5
Cc1ccccc1-c1nc(S(=O)(=O)c2ccc(Br)cc2)c(NCc2cccnc2)o1	-2	-4	-4	76*	-1	-12
N#C/C(N=Nc1ccccc1O)=N\Nc1ccccc1O	-5	/	-9	10	99*	87*
COc1ccc(/C=C(\C#N)c2nc3ccccc3[nH]2)cc1O	7	9	-4	31	/	1
Cc1ccc(NC(NC(=O)c2ccccn2)C(Cl)(Cl)Cl)cc1 (configuration not stated)	2	2	-1	-1	99*	11
Cc1c(/C=N\NC(=O)c2cccc(F)c2)cnn1C	0	2	-1	2	-4	0
COC(=O)c1ccc(-n2c(C)cc(C(=O)COC(=O)CNS(=O)(=O)c3ccc(C)cc3)c2C)cc1	-3	6	-1	0	1	-2
CN(C)CCCn1c2c(c(SCC(=O)Nc3ccc4c(c3)OCO4)nc1=O)CCC2	-2	/	-3	0	98*	2
CC(=O)Nc1cccc(-c2cc(NC(C)=O)c3ncc(-c4ccc(C(C)=O)cc4)n3c2)c1	-1	/	/	0	/	/
COc1ccc(C=Nn2c(-c3ccc(F)cc3)n[nH]c2=S)c(OC)c1OC	-2	/	/	/	/	/
COC(=O)C1=C(C)N(Cc2ccccc2C(F)(F)F)C(=NCc2ccc3c(c2)OCO3)NC1c1cccc(Cl)c1 (configuration not stated)	-1	/	/	/	/	/
Cc1ccccc1-c1nc2ccccc2c(=O)n1/N=C/c1ccccc1[N+](=O)[O-]	1	-14	-2	67*	1	-3
Clc1ccc(/C=N\Nc2ccccc2)cc1	-1	7	-1	0	99*	-3
Oc1c(Br)cc(Br)cc1CNc1cnc2ccccc2c1	0	-14	-5	6	-29	-16
O=C(CCc1ccc(S(=O)(=O)N2CCOCC2)cc1)N/N=C/c1ccc(O)c(O)c1O	-2	12	3	-2	99*	0
